This is part of a sample that, as a whole, favours compounds with a hit. Of some 83,000 tested, about 20% had one in any assay.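 Values shown are percent growth following 48 h exposure of cells in 96-well plates to a single concentration of compound; below 10 was considered active.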 Values without a mark were called inactive. Active and inactive are the calls of the source.
Key:
Assay in all cases: NCI-60 one-dose screen, 48 h (100 = growth as untreated, 0 = no growth, -100 = all killed)
Conditions in all cases: 10 µM unless noted
SR leukemia = test system: SR leukemia
RPMI-8226 leukemia = test system: RPMI-8226 leukemia
OVCAR-8 ovarian = test system: OVCAR-8 ovarian
OVCAR-4 ovarian = test system: OVCAR-4 ovarian
SK-OV-3 ovarian = test system: SK-OV-3 ovarian
IGROV1 ovarian = test system: IGROV1 ovarian
OVCAR-3 ovarian = test system: OVCAR-3 ovarian
HS 578T breast = test system: HS 578T breast
NCI/ADR-RES ovarian = test system: NCI/ADR-RES ovarian
T-47D breast = test system: T-47D breast
BT-549 breast = test system: BT-549 breast
MDA-MB-435 melanoma = test system: MDA-MB-435 melanoma
SW-620 colon = test system: SW-620 colon
MCF7 breast = test system: MCF7 breast
HCT-116 colon = test system: HCT-116 colon
HCC-2998 colon = test system: HCC-2998 colon
KM12 colon = test system: KM12 colon
OVCAR-5 ovarian = test system: OVCAR-5 ovarian

Row | Structure (SMILES) | growth (SR leukemia) | growth (RPMI-8226 leukemia) | growth (OVCAR-8 ovarian) | growth (OVCAR-4 ovarian) | growth (SK-OV-3 ovarian) | growth (IGROV1 ovarian) | growth (OVCAR-3 ovarian) | growth (HS 578T breast) | growth (NCI/ADR-RES ovarian) | growth (T-47D breast) | growth (BT-549 breast) | growth (MDA-MB-435 melanoma) | growth (SW-620 colon) | growth (MCF7 breast) | growth (HCT-116 colon) | growth (HCC-2998 colon) | growth (KM12 colon) | growth (OVCAR-5 ovarian) [%]
1 | Cc1c(C)c2c(c(C)c1NC(=O)CCCCCCC(=O)O)CCC(C)(CCCC(C)CCCC(C)CCCC(C)C)O2 (stereo unspecified) | 6.23% (active) | 69% | 69.1% | 58.5% | 99.3% | 89.8% | 65.5% | 101% | 77.3% | 89.7% | 60.3% | 95% | 80.4% | 43.5% | 22.7% | 98.2% | 30.7% | 
2 | C[C@H]1[C@H]2C3=CC[C@@H]4[C@@]5(C)C/C(=C/c6ccco6)C(=O)C(C)(C)[C@@H]5CC[C@@]4(C)[C@]3(C)CC[C@@]2(C(=O)N2CCOCC2)CC[C@@H]1C | 29.4% | 40.4% | 54.7% | 50.1% | 107% | 56.5% | 55.6% | 77.9% | 83.1% | 32% | 75.8% | 97.1% |  |  | 26.9% | 90.5% | 54.2% | 
3 | Cc1ccc(N(CC(=O)Nc2ccc(S(=O)(=O)NC3CCN(C)CC3)cc2)S(=O)(=O)c2ccc(Cl)cc2)cc1 | 5.99% (active) | 65.6% | 96.2% | 87.8% | 105% | 85.7% | 72.5% | 69.5% | 98.6% | 58.4% | 86.6% |  | 10.1% | 39% | 47.6% | 30.4% | 61.2% | 
4 | NC(=O)NCC1CCCCC1 | 99.4% | 108% | 114% | 102% | 109% | 101% | 109% | 112% | 95.1% | 97.7% | 104% | 102% | 108% | 90.6% | 106% | 95.5% | 102% | 
5 | CN(C)c1ccc(N=C2C=CC(=O)C=C2)cc1 | 25.9% | 61.1% | 81.7% | 70.4% | 99.7% | 96.5% | -14.8% (active) | 72.5% | 90.8% | 60.6% | 31.3% | 74.5% | 96.3% | 72.3% | 74.3% | 94.3% |  | 
6 | CC1(C)C(=O)/C(=C\c2cccnc2)C[C@]2(C)[C@H]3CC[C@@H]4[C@@H](C(=O)/C=C/c5ccncc5)CC[C@@]4(C)[C@]3(C)CC[C@@H]12 | 5.46% (active) | -7.22% (active) | 19.5% | 18.9% | 64.2% | -28.1% (active) | -48.6% (active) | 31.7% | -0.549% (active) | 16.9% | 8.03% (active) | -11.4% (active) | 8.95% (active) | 26.2% | -86.9% (active) | 59.7% | -20.9% (active) | 
7 | CN1CCN(c2nc(-c3csc(-c4cccs4)n3)cc3ccccc23)CC1 | 2.45% (active) | 13.3% | 75.6% | 57.9% | 90.8% | 23.1% | 39.9% | 71.3% | 70.8% | 52.1% | 70.4% | 12.2% | 9.06% (active) | 40.8% | 46.7% | -38.2% (active) | 5.42% (active) | 
8 | Nc1nc2c3ccncc3cc(-c3cccc(Cl)c3)c2c2cnccc12 | 9.04% (active) | 5.57% (active) | 24.1% | 65.6% | 61.9% | 59% | 54.6% | 35.5% | 30.6% | 32% | 37% | 66.8% |  | 33.4% | 5.95% (active) | 74.9% | 46.2% | 
9 | COc1ccc2c(c1)c(-c1nc(-c3c[nH]c4ncccc34)cs1)cn2CCCN1CCCCC1 | -38% (active) | -33% (active) | 49.1% | 62.6% | 61.7% | 34.4% | 27.8% | 59.7% | 58.7% | 66.1% | 67.5% | -84.6% (active) | -43.3% (active) | 10% (active) | 25.9% | 88.5% | 47.3% | 
10 | COc1ccc(/C=C(\C#N)c2cc3ccccc3n2C(C)=O)cc1 | 47.3% | 83.2% | 103% | 96.5% | 107% | 89.8% | 92.8% | 87.4% | 55.6% | 78.5% | 82.6% | 9.69% (active) | 59.5% | 53.7% | 81.1% | 81.2% | 57.1% | 
11 | c1ccc(-c2nc(Nc3ccc(-c4nc5ccccc5[nH]4)cc3)nc(N3CCOCC3)n2)cc1 | 8.94% (active) | -22.6% (active) | -50.4% (active) | -47.2% (active) | -30.3% (active) | -38.1% (active) | -73.4% (active) | -39.9% (active) | -60.8% (active) | -62.3% (active) | 33.7% | -81.1% (active) |  | -76.2% (active) | -81.5% (active) | -80.7% (active) | -76.6% (active) | 
12 | CC(C)C[C@@H](NC(=O)[C@@H](Cc1ccccc1)NC(=O)c1cnccn1)B1O[C@H]2[C@H](O)[C@@H](C(=O)NCCCC[C@@H]3NC(=O)[C@@H](Cc4ccccc4)NC(=O)[C@H](CC(=O)O)NC(=O)CNC(=O)[C@H](CCCN=C(N)N)NC3=O)O[C@@H](CN)[C@H]2O1 | 1.66% (active) | 0.803% (active) | -42.6% (active) | -27.9% (active) | -42.2% (active) | 4.07% (active) | -55.3% (active) | 4.75% (active) | 7.01% (active) | -70.4% (active) | -66.1% (active) | -78.1% (active) | -47.7% (active) | -17.1% (active) | -50% (active) | -78.9% (active) | -43.9% (active) | 
13 | COc1ccc(C(=O)c2cc(OC)c(OC)c(OC)c2)cc1/C=C/C(=O)c1cc(OC)c(OC)c(OC)c1 | 43.2% | 67% | 86.7% |  | 105% | 95.9% |  | 82.4% | 81.1% | 89.7% | 86.8% | 65.2% | 92.9% | 75.2% | 67.8% | 100% | 86.6% | 88.7
14 | Cn1cc(-c2nc(-c3cn(C)c4ncccc34)cs2)c2ccccc21 | 18.4% | 39.6% | 47.9% |  | 43.2% | 45% |  | 81% | 8.77% (active) | 42% | 48.3% | -18.6% (active) | 27% | 15.9% | 14.6% | 67.4% | 22.5% | 73
15 | O=[N+]([O-])c1cccc(/C=N\Nc2ccccc2)c1 | 89.6% | 86.5% | 63.8% |  | 95.8% | 60.1% |  | 71.7% | 48.7% | 55.8% |  | 53.8% | 71.3% | 64.5% | 58.3% | 83.8% | 38.8% | 74.7
16 | CN(C)c1ccc(C(=O)c2ccc(N(C)C)c(N)c2)cc1N | 7.86% (active) | 60.4% | 41.6% | 47% | 24.6% | 72.8% | -31% (active) | 7.6% (active) | -14% (active) | 21.9% | 31.9% | -32.1% (active) | 10.2% | 15% | 23.6% | 86.1% | 17.7% | 
17 | O=C1C(=O)c2ccccc2C(O)=C1CCCc1ccc(C2CCCCC2)cc1 | 35.6% | 21.1% | 51.4% | 58.2% | 56.6% | 51.3% | 18% | 53.4% | 42.8% | 44% | 52.6% | 53.7% | 36.8% | 32.9% | 19.4% | 29.5% | 24.2% | 
18 | CC(Cc1ccco1)C(=O)NC(N)=O (stereo unspecified) | 100% | 102% | 101% | 108% | 120% | 108% | 111% | 109% | 104% | 114% | 106% | 105% | 104% | 102% | 106% | 105% | 105% | 

Source: PubChem BioAssay (NCI)
